Common to all, as to assay: NCI-60 one-dose screen, 48 h (100 = growth as untreated, 0 = no growth, -100 = all killed)
For one test, the system named is NCI-H23 lung. As to conditions: 10 µM unless noted.
Another test has as its system NCI-H226 lung. As to conditions: 10 µM unless noted.
In another test the test system is NCI-H322M lung. The conditions noted are these: 10 µM unless noted.
The subject of the next test is NCI-H460 lung. As to conditions: 10 µM unless noted.
In a further test the test system is HOP-92 NSCLC. As to conditions: 10 µM.
In the next test the test system is NCI-H522 lung. The conditions noted are these: 10 µM.
A further test relates to A549/ATCC NSCLC. The conditions noted are these: 10 µM unless noted.
Another test relates to 786-0 renal. As to conditions: 10 µM unless noted.
A further test deals with COLO 205 colon. As to conditions: 10 µM unless noted.
A further test relates to DU-145 prostate. The conditions noted are these: 10 µM unless noted.
Another test deals with K-562 leukemia. As to conditions: 10 µM unless noted.
The next test deals with MALME-3M melanoma. As to conditions: 10 µM unless noted.
A further test concerns MDA-MB-231 breast. As to conditions: 10 µM unless noted.
A further test concerns RXF 393 renal. As to conditions: 10 µM unless noted.
The next test deals with SF-268 CNS. As to conditions: 10 µM unless noted.
For another test, the system named is SF-295 CNS. As to conditions: 10 µM unless noted.
A further test has as its system SF-539 CNS. The conditions noted are these: 10 µM unless noted.
Another test concerns UACC-257 melanoma. The conditions noted are these: 10 µM unless noted.
For a further test, the system named is M14 melanoma. The conditions noted are these: 10 µM unless noted.

Compounds without any hit were thinned out: in the full panel of roughly 83,000, 20% have a hit.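 Cell lines were cultured in 96-well plates, exposed to a single compound concentration, and assessed for percent growth 48 hours later.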 A number with no mark means an inactive call. Activity calls are given as the source filed them. Rule for the calls: active = growth percent below 10; inactive = the rest.

`Clc1ccc(N/N=C/c2ccccn2)nc1`: the growth is 6.51% (active) in the test with NCI-H23 lung; -12.3% (active) in the test with NCI-H226 lung; 23.6% in the test on NCI-H322M lung; 3.11% (active) in the test on NCI-H460 lung; 39.7% in the test with HOP-92 NSCLC; 37.5% in the test on NCI-H522 lung. Also, the growth in the test with A549/ATCC NSCLC was 11.2%; with 786-0 renal, 7.14% (active); in the test on COLO 205 colon, 13.6%; with DU-145 prostate, 19.2%; with K-562 leukemia, 10.8%; in the test with MALME-3M melanoma, 1.36% (active). Also, the growth is 34.5% with MDA-MB-231 breast; 16.2% with RXF 393 renal; 6.56% (active) with SF-268 CNS; 1.61% (active) in the test with SF-295 CNS; 1.62% (active) in the test on SF-539 CNS; 1.06% (active) with UACC-257 melanoma. The growth with M14 melanoma is -25.7% (active).

On to `Cc1sc(NC(=O)c2ccc(C(C)(C)C)cc2)c(C(=O)O)c1C`, for which the growth with NCI-H23 lung is 62.9%; in the test on NCI-H226 lung it was 92.3%; with NCI-H322M lung it was 97.3%; in the test with NCI-H460 lung, 50.9%; with HOP-92 NSCLC, 66.3%; with NCI-H522 lung, 56.3%. Further, the growth in the test on A549/ATCC NSCLC is 24.4%; with 786-0 renal, 73.8%; in the test on COLO 205 colon, 55.6%; in the test with DU-145 prostate it was 61.6%; in the test on K-562 leukemia it was 38.1%; in the test with MALME-3M melanoma, 111%. Besides, the growth in the test on MDA-MB-231 breast was 105%; in the test on RXF 393 renal, 114%; in the test on SF-268 CNS, 88.1%; in the test on SF-295 CNS, 35.7%; in the test with SF-539 CNS, 65.8%; in the test on UACC-257 melanoma it was 101%. Moreover, the growth in the test on M14 melanoma was 107%.

Consider `Nc1cc2c(cc1Br)[nH]c(=O)c1ccccc12`, for which the growth in the test with NCI-H23 lung was 54.4%; in the test with NCI-H226 lung it was 54.8%; in the test on NCI-H322M lung it was 83.8%; with NCI-H460 lung, 38.4%; in the test on HOP-92 NSCLC, 35%; with NCI-H522 lung, 43%. The growth is 29.3% in the test with A549/ATCC NSCLC; 58.6% in the test with 786-0 renal; 68.1% in the test with COLO 205 colon; 27.8% in the test on DU-145 prostate; 40.7% in the test with K-562 leukemia; 26.3% in the test with MALME-3M melanoma. For the same compound, the growth is 32% with MDA-MB-231 breast; 22% in the test with RXF 393 renal; 51.3% in the test with SF-268 CNS; 74.8% with SF-295 CNS; 110% in the test on SF-539 CNS; 45.8% with UACC-257 melanoma. In addition, the growth with M14 melanoma is 22%.

On to `CCC(CCCN1C(=O)c2ccccc2C1=O)Nc1cc(OC)cc2cccnc12` (stereo unspecified), for which the growth in the test on NCI-H23 lung was 97.6%; in the test on NCI-H226 lung, 107%; in the test with NCI-H322M lung, 116%; with NCI-H460 lung, 112%; in the test on HOP-92 NSCLC it was 72.4%; with NCI-H522 lung it was 103%. Moreover, the growth with A549/ATCC NSCLC is 106%; with 786-0 renal, 103%; in the test with COLO 205 colon it was 119%; in the test on DU-145 prostate it was 102%; with K-562 leukemia it was 77.2%; with MALME-3M melanoma, 142%. The growth in the test with MDA-MB-231 breast is 93.2%; in the test with RXF 393 renal, -5.08% (active); with SF-268 CNS, 119%; in the test with SF-295 CNS, 111%; in the test with SF-539 CNS, 93.4%; in the test with UACC-257 melanoma it was 100%. Further, the growth in the test on M14 melanoma was -100% (active).

Regarding `O=Nc1c(-c2c(O)[nH]c3cc(Br)ccc23)[nH]c2ccccc12`, the growth with NCI-H23 lung was -80.8% (active); with NCI-H226 lung, -39.4% (active); with NCI-H322M lung it was 16.6%; in the test with NCI-H460 lung, -72.8% (active); with HOP-92 NSCLC, 14.4%; with NCI-H522 lung, -29% (active). The growth with A549/ATCC NSCLC was -61.9% (active); in the test with 786-0 renal, 6.13% (active); with COLO 205 colon, -100% (active); with DU-145 prostate, -88.8% (active); in the test on K-562 leukemia, -64.1% (active); in the test on MALME-3M melanoma it was 61.6%. In addition, the growth in the test with MDA-MB-231 breast was 9.57% (active); with RXF 393 renal it was -62.6% (active); in the test with SF-268 CNS, -61% (active); in the test with SF-295 CNS, -26.2% (active); in the test with SF-539 CNS, -44.8% (active); in the test with UACC-257 melanoma it was -78.8% (active). For the same compound, the growth in the test on M14 melanoma was 31.1%.

For the compound `CCC(C)C1NC(=O)C(CC(C)C)NC(=O)C(C)NC(=O)C(C(C)C)NC(=O)C(CCCCN)NC(=O)C(CC(C)C)NC(=O)C(C(C)C)NC(=O)[C@H](C)NC(=O)C(C(C)CC)NC(=O)C(CCCN=C(N)N)NC(=O)C(CCCCN)NC(=O)C(CCCN=C(N)N)NC(=O)C(CCCCN)NC(=O)C([C@H](C)CC)NC(=O)C(CCCCN)NC1=O` (stereo partly specified), the growth with NCI-H23 lung is 8.22% (active); with NCI-H226 lung, 44.9%; in the test on NCI-H322M lung, 64.9%; in the test on NCI-H460 lung, 4.91% (active); in the test on HOP-92 NSCLC, -21.8% (active); in the test on NCI-H522 lung it was -5.53% (active). For the same compound, the growth with A549/ATCC NSCLC is 22.3%; with 786-0 renal, 10.5%; in the test with COLO 205 colon, -73% (active); in the test with DU-145 prostate, 23.8%; in the test with K-562 leukemia, 8.83% (active); in the test with MALME-3M melanoma it was 15.2%. For the same compound, the growth was -0.693% (active) with MDA-MB-231 breast; 33% in the test with RXF 393 renal; 20.3% in the test with SF-268 CNS; 21.4% in the test on SF-295 CNS; 67.2% with SF-539 CNS; 1.31% (active) with UACC-257 melanoma. The growth with M14 melanoma is 17.7%.

Regarding `CC/C(=N\Nc1nc2ccccc2n1C)c1ccccn1`, the growth in the test with NCI-H23 lung is 7.14% (active); in the test on NCI-H226 lung, -0.758% (active); with NCI-H322M lung, 21%; in the test with NCI-H460 lung, 1.28% (active); in the test with HOP-92 NSCLC, 29.2%; in the test on NCI-H522 lung, 18.7%. For the same compound, the growth is 2.95% (active) with A549/ATCC NSCLC; 2.44% (active) with 786-0 renal; 21.9% with COLO 205 colon; 11.8% in the test on DU-145 prostate; 8.28% (active) in the test with K-562 leukemia; 9.46% (active) in the test with MALME-3M melanoma. In addition, the growth in the test on MDA-MB-231 breast is 20.8%; in the test with RXF 393 renal it was 2.73% (active); with SF-268 CNS, 3.39% (active); in the test on SF-295 CNS it was -19.8% (active); with SF-539 CNS it was -6.18% (active); in the test with UACC-257 melanoma it was -0.857% (active). The growth in the test on M14 melanoma is -19% (active).

For `CC(=O)Nc1ccc(C(=O)/C=C/c2ccc(N(C)C)cc2)cc1`, the growth in the test with NCI-H23 lung is 93.9%; with NCI-H226 lung, 96.9%; in the test with NCI-H322M lung it was 106%; in the test with NCI-H460 lung it was 97.6%; with HOP-92 NSCLC, 101%; with NCI-H522 lung, 76.6%. In addition, the growth was 93.9% in the test on A549/ATCC NSCLC; 96.7% in the test with 786-0 renal; 106% with COLO 205 colon; 98.2% with DU-145 prostate; 98.2% with K-562 leukemia; 88.9% in the test on MALME-3M melanoma. Moreover, the growth in the test on MDA-MB-231 breast was 104%; in the test on RXF 393 renal, 99.1%; in the test with SF-268 CNS it was 93.7%; with SF-295 CNS, 99%; in the test on SF-539 CNS, 106%; with UACC-257 melanoma, 95.5%. Moreover, the growth with M14 melanoma is 99.4%.

For the compound `Brc1ccc(-c2nc3ccccc3s2)cc1`, the growth was 92.4% in the test on NCI-H23 lung; 75.8% in the test with NCI-H226 lung; 92.7% with NCI-H322M lung; 97.1% in the test with NCI-H460 lung; 97.7% in the test with HOP-92 NSCLC; 93.8% with NCI-H522 lung. The growth in the test with A549/ATCC NSCLC is 106%; in the test with 786-0 renal, 106%; with COLO 205 colon, 106%; in the test with DU-145 prostate it was 108%; in the test with K-562 leukemia it was 96.2%; in the test with MALME-3M melanoma, 95.8%. Moreover, the growth in the test with MDA-MB-231 breast is 82.4%; in the test on RXF 393 renal, 96%; in the test on SF-268 CNS it was 90%; with SF-295 CNS, 98%; in the test on SF-539 CNS, 93.2%; in the test with UACC-257 melanoma, 117%. The growth in the test with M14 melanoma was 97.7%.
